± gives the standard deviation of the averaged measurements.
Assays:
Assay in all cases: cell viability (% of vehicle); higher = less cytotoxic
Details in all cases: 10 µM; 72 h
HCI01 = tested on: HCI01 (cells of a triple-negative basal-like breast cancer xenograft)
HCI03 = tested on: HCI03 (cells of an ER-positive luminal breast cancer xenograft)
HCI09 = tested on: HCI09 (cells of a triple-negative luminal androgen receptor type breast cancer xenograft)
HCI11 = tested on: HCI11 (cells of an ER-positive luminal breast cancer xenograft)
HCI13 = tested on: HCI13 (cells of an ER-positive luminal breast cancer xenograft)
HCI16 = tested on: HCI16 (cells of a triple-negative basal-like breast cancer xenograft)
UCD52 = tested on: UCD52 (cells of a triple-negative basal-like breast cancer xenograft)
WHIM2 = tested on: WHIM2 (cells of a triple-negative basal-like breast cancer xenograft)
WHIM30 = tested on: WHIM30 (cells of a triple-negative basal-like breast cancer xenograft)
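Further: PDX cells carrying CMV promoter-driven luciferase, viability read as total photon flux per second by IVIS imaging following D-luciferin, vehicle control 0.1% DMSO.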

SMILES | cell viability (HCI01) | cell viability (HCI03) | cell viability (HCI09) | cell viability (HCI11) | cell viability (HCI13) | cell viability (HCI16) | cell viability (UCD52) | cell viability (WHIM2) | cell viability (WHIM30)
CC1c2cccc(O)c2C(O)=C2C(=O)C3(O)C(O)=C(C(N)=O)C(=O)C(N(C)C)C3C(O)C21.Cl (configuration not stated) [Doxycycline hyclate] | 159 ± 22 | 109 | 94.8 ± 12 | 114 | 107 ± 5.1 | 134 | 111 ± 3.3 | 90.9 ± 9.3 | 173 ± 22
Cc1cccc(C)c1OCC(=O)NC(Cc1ccccc1)C(O)CC(Cc1ccccc1)NC(=O)C(C(C)C)N1CCCNC1=O (configuration not stated) [Lopinavir] | 83 ± 1.7 | 102 | 57.3 ± 20 | 88.4 | 93.7 ± 6.3 | 116 | 48 ± 4 | 73.6 ± 13 | 96.4 ± 16
CCOC(=O)C(CCc1ccccc1)NC(C)C(=O)N1C(C(=O)O)CC2CCCC21 (configuration not stated) [Ramipril] | 77.7 ± 49 | 129 | 86.7 ± 4.7 | 91.6 | 115 ± 14 | 106 | 87.6 ± 5.9 | 90.8 ± 9.4 | 99.772 ± 0.035
Nc1nc(N)nc(-c2cc(Cl)ccc2Cl)n1 [Irsogladine] | 92.7 ± 5.9 | 113 | 91.9 ± 16 | 89.7 | 102 ± 18 | 108 | 107 ± 4.4 | 114 ± 4.4 | 76.4 ± 4.1
CN1CCN2c3ccccc3Cc3ccccc3C2C1.Cl (configuration not stated) [Mianserin HCl] | 124 ± 24 | 98.3 | 89.4 ± 4.5 | 95.9 | 90 ± 21 | 92.4 | 74.3 ± 4.9 | 73.1 ± 24 | 109 ± 3.4
CC12CCC3c4ccc(OC(=O)c5ccccc5)cc4CCC3C1CCC2O (configuration not stated) [Estradiol Benzoate] | 123.5 ± 0.41 | 131 | 79.7 ± 1.4 | 84.7 | 191 ± 13 | 126 | 83.6 ± 14 | 132 ± 29 | 138 ± 13
COc1nc(N)nc2c1ncn2C1OC(CO)C(O)C1O (configuration not stated) [Nelarabine] | 127 ± 20 | 117 | 113 ± 0.87 | 95.9 | 86.3 ± 5.3 | 98.4 | 111 ± 21 | 96.7 ± 21 | 115 ± 17
CC1(C)SC2C(NC(=O)C(N)c3ccccc3)C(=O)N2C1C(=O)O.O.O.O (configuration not stated) [Ampicillin Trihydrate] | 138 ± 26 | 124 | 94.6 ± 8.1 | 110 | 143 ± 7.4 | 120 | 82 ± 7.2 | 103 ± 2.1 | 95.8 ± 2.6
CCCCN1CCCCC1C(=O)Nc1c(C)cccc1C.Cl (configuration not stated) [Levobupivacaine HCl] | 109 ± 22 | 101 | 117 ± 29 | 106 | 121 ± 14 | 141 | 107 ± 4.1 | 96.2 ± 3 | 163 ± 5.2
C[N+](C)(CCOc1ccccc1)Cc1ccccc1.O=C(O)c1cc2ccccc2cc1[O-] [Bephenium Hydroxynaphthoate] | 121 ± 9.4 | 127 | 128 ± 23 | 125 | 103 ± 21 | 104 | 89.6 ± 12 | 112 ± 22 | 151 ± 20
C1CNCCN1.C[C@@]12CC[C@H]3c4ccc(OS(=O)(=O)O)cc4CC[C@H]3[C@H]1CCC2=O [Estropipate] | 89.8 ± 7.5 | 173 | 81.6 ± 11 | 95.3 | 159 ± 20 | 104 | 104.03 ± 0.037 | 91.3 ± 27 | 98.27 ± 0.36
CC(C)(C)N.CCCC(NC(C)C(=O)N1C(C(=O)O)CC2CCCCC21)C(=O)OCC (configuration not stated) [Perindopril Erbumine] | 84.9 ± 13 | 101 | 95.1 ± 11 | 93.5 | 129 ± 5.6 | 108 | 72.44 ± 0.41 | 98.2 ± 1.5 | 114 ± 28
COc1ccc(C2(C#N)CCC(C(=O)O)CC2)cc1OC1CCCC1 (configuration not stated) [Cilomilast] | 120 ± 9.7 | 114 | 89 ± 22 | 88.4 | 104 ± 9.8 | 146 | 103 ± 12 | 117 ± 8.9 | 113.9 ± 0.63
CN(CC/C=C1C2=CC=CC=C2C=CC3=CC=CC=C3\1)C.Cl [Cyclobenzaprine HCl] | 98.1 ± 17 | 95.1 | 73.5 ± 0.81 | 84.5 | 131 ± 4.4 | 92.3 | 76.4 ± 0.93 | 89.6 ± 14 | 89.9 ± 1.5
O=C(O)/C=C/c1ccc(O)c(O)c1 [Caffeic acid] | 88 ± 6.6 | 115 | 107 ± 24 | 93.3 | 89.9 ± 9.4 | 137 | 97.2 ± 6 | 86.5 ± 20 | 89.4 ± 2.4
CCOC(=O)C(CCc1ccccc1)NC(C)C(=O)N1CCCC1C(=O)O.O=C(O)C=CC(=O)O (configuration not stated) [Enalapril Maleate] | 128 ± 31 | 126 | 101 ± 2.9 | 72.3 | 102 ± 8.6 | 120 | 120 ± 4.4 | 116 ± 15 | 104 ± 3
CN(C)CCC(c1ccc(Cl)cc1)c1ccccn1.O=C(O)C=CC(=O)O (configuration not stated) [Chlorpheniramine Maleate] | 157 ± 40 | 115 | 108 ± 13 | 97 | 178 ± 38 | 126 | 79.7 ± 2.5 | 82.8 ± 11 | 127 ± 12
CN1C2CCC1CC(OC(c1ccccc1)c1ccccc1)C2.CS(=O)(=O)O (configuration not stated) [Benztropine mesylate] | 189 ± 60 | 108 | 110 ± 13 | 94 | 120 ± 14 | 125 | 80.4 ± 7.7 | 83.4 ± 12 | 141 ± 1.6
CS(=O)(=O)N1CCN(Cc2cc3nc(-c4cccc5[nH]ncc45)nc(N4CCOCC4)c3s2)CC1 | 190 ± 66 | 94.8 | 89.23 ± 0.75 | 114 | 90.7 ± 3.3 | – | 88.5 ± 15 | 63.7 ± 3.2 | –
Cc1cc(C(C)(C)C)cc(C)c1CC1=NCCN1.Cl [Xylometazoline HCl] | 74.9 ± 49 | 114 | 103 ± 40 | 89.9 | 136 ± 29 | 106 | 83.9 ± 1.7 | 110 ± 3.6 | 158 ± 12
Cc1cccn2c(=O)c(-c3nnn[n-]3)cnc12.[K+] [Pemirolast potassium] | 97.99 ± 0.96 | 98.7 | 84 ± 3.5 | 90.1 | 97.8 ± 29 | 108 | 92.2 ± 1.2 | 113 ± 7.9 | 93.4 ± 17
